According to PubChem BioAssay AID652195 (Johns Hopkins Ion Channel Center, 2013):

target: Short transient receptor potential channel 6 (Mus musculus) (UniProt Q61143); experiment: mouse TRPC6 channel blockers, concentration series – HEK293 cells, membrane potential dye, quadruplicate, selectivity assay for selective TRPC4 inhibitor project, dose response (AID 652195); settings: FDSS; series mostly up to 20 µM; membrane potential ratio (lower = inhibition): at the top concentration
Sequence (Q61143 whole entry, looked up): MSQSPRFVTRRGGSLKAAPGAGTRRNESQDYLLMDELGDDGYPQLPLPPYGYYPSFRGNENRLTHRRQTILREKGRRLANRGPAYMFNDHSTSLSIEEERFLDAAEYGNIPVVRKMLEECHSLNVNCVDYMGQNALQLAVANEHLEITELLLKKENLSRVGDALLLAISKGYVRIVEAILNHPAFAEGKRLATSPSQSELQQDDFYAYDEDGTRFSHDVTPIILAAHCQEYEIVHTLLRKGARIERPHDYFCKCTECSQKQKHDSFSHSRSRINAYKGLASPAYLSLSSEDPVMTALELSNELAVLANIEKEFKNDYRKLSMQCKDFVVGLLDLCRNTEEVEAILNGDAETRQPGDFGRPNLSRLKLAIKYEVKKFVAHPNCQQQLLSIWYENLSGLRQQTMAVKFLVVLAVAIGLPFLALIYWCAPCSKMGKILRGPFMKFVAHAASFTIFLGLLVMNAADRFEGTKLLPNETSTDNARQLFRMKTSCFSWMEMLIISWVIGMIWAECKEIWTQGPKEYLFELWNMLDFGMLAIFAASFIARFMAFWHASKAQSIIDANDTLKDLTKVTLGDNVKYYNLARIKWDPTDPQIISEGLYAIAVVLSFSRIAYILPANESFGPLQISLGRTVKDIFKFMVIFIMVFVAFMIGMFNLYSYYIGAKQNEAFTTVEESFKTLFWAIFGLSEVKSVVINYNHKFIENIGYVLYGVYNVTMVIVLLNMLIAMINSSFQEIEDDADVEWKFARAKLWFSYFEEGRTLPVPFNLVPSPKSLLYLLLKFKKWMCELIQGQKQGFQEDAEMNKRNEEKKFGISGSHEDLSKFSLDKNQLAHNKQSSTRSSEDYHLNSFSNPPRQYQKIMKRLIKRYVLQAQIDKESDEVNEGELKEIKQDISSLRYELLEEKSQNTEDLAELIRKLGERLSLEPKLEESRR

Membrane potential ratio (lower = inhibition), inactive:
Cc1cc(N2CCC(F)CC2)nc2ccccc12 37.7
C[C@H]1CCCN1c1ccc2ccccc2n1 30.5
FC1CCN(c2ccc3ccccc3n2)CC1 37.4
O=C1CCN(c2ccc3ccccc3n2)CC1 43.8
Cc1cc(-n2ccnc2)nc2ccccc12 50.2
FC1(F)CCN(c2ccc3ccccc3n2)CC1 39.6
OC1CCCN(c2ccc3ccccc3n2)C1 (centres undefined) 36.9
Cc1cc(N2CCC(=O)CC2)nc2ccccc12 40.5
Cc1cc(N2CCC(F)(F)CC2)nc2ccccc12 43.2
FC1CCCN(c2ccc3ccccc3n2)C1 (centres undefined) 43.5
Cc1cc(N2CCC(O)C2)nc2ccccc12 (centres undefined) 33.5
Cc1cc(-n2cccn2)nc2ccccc12 42.6
Cc1cc(-n2cccc2)nc2ccccc12 41.5
OC1CCN(c2ccc3ccccc3n2)CC1 50.8
OC1CCN(c2ccc3ccccc3n2)C1 (centres undefined) 42.2
Cc1cc(N(C)C)nc2ccccc12 37.2
c1ccc2nc(N3CCCC3)ccc2c1 35.8
Cc1cc(N2CCC(O)CC2)nc2ccccc12 44.3
Cc1cc(N2CCCC(F)C2)nc2ccccc12 (centres undefined) 35.9
